Most compounds without a hit are left out; they make up all but 2.4% or so of the library.
Rango dissoc inh: inhibitors of RanGTP-induced Rango-importin beta complex dissociation; AID 540253; O95149+P62826; 340,000 compounds, 0.071% hits; Potency, µM (series often up to 46.1 µM); Biochemical FRET Rango-importin beta, RanGTP-induced dissociation; calls by dose curve; also: nearly all actives have a fitted effect of over 45% in size
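Rango/importin beta premix (0.1/0.25 uM final), PBS + 1 mM DTT + 0.02% Tween-20 + 0.1% BSA; cpd 5 min RT; FRET pre-read; + RanGTP-RCC1 (0.6 uM Ran, 2 mM GTP, 0.2 uM RCC1); 45 min RT; FRET post-read, ex 430, em 486/530 nm.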
PGK inhibitor: inhibitors of T. brucei phosphoglycerate kinase; P07378; PGK/GAPDH coupled, Kinase-Glo luminescence, 60 min; Potency, µM (series often up to 57.5 µM), actives largely listed as inhibitors; 380,000 compounds, 0.043% hits; AID 602233; also: nearly all actives have a fitted effect of over 60% in size
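Recombinant glycosomal PGK reaction used 1,3-bisphosphoglycerate generated in-well by GAPDH (100nM final) in 100mM TEA pH 7.6, 5mM MgCl2, 0.01% Tween-20. After 60 minutes at room temperature, ATP was read by Kinase-Glo Plus luminescence end-point.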
Tb PFK block: inhibitors of T. brucei phosphofructokinase | T. brucei PFK, ADP-Glo luminescence | Potency, µM (highest dose often 57.5 µM), actives largely listed as inhibitors | 330,000 compounds, 0.17% hits; also: nearly all actives have a fitted effect of over 60% in size
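Activity is normalized to no-enzyme wells (full inhibition) and 1.25 nM enzyme wells (no inhibition). Reaction: 0.5 mM F6P, 0.1 mM ATP, 45 min RT, ADP-Glo luminescence; concentration-response curves fitted and classed by quality.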
ELG1 repair inh: blocks ELG1-dependent DNA repair in HEK293T cells; Potency, µM (doses to about 46.1 µM), most hits filed as inhibitors; HEK293T ELG1-luciferase reporter, luminescence, 16 h; DNA damage induced by 5-fluorouridine; AID 504467; 330,000 compounds, 2.3% hits; also: nearly all actives have a fitted effect of over 55% in size
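HEK293T cells expressing luciferase-tagged ELG1 (2,000/well) received 5-Fluorouridine plus compound or DMSO for 16 hr at 37 °C. Luciferase was read by ONE-Glo luminescence after 30 min at room temperature.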
PKM2 activator: activators of human pyruvate kinase M2 | AID 1631 | 260,000 compounds, 0.34% hits | P14618 | Potency, µM (titrated, usually from 57.5 µM), hits mostly activators | purified PKM2, Kinase-Glo ATP luminescence, activation; response scale: 0% is enzyme alone, no compound; also: nearly all actives have a fitted effect of over 55% in size
Target sequence (P14618 whole entry, looked up): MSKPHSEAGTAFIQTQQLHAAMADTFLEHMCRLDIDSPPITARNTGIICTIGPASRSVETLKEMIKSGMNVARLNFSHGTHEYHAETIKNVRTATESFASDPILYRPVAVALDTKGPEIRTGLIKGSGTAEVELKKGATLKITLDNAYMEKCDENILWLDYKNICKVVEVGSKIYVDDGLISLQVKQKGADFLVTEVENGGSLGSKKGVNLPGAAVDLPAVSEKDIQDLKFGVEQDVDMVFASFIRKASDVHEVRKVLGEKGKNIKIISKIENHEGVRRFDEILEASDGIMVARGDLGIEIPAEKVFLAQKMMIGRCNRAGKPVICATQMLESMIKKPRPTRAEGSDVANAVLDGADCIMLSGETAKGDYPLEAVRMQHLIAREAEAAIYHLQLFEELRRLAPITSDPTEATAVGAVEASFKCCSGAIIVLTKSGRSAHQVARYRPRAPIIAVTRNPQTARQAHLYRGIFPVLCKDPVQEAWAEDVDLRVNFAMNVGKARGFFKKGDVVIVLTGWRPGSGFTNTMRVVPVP
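ATP formation by purified human PK-M2, quantified via coupled luciferase luminescence after 1 h at room temperature with 0.1 mM ADP and 0.5 mM PEP final.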
Rango complex inh: inhibitors of Rango-importin beta complex formation; Q14974; Rango CFP/YFP FRET sensor + importin beta, 45 min; Potency, µM (highest dose often 92.2 µM); 340,000 compounds, 0.031% hits; AID 540263; calls by dose curve; also: nearly all actives have a fitted effect of over 15% in size
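FRET biosensor (snurportin 1 IBB flanked by EYFP and cerulean), 50 nM, with compound 5 min, then 0.125 microM importin beta in PBS, 1 mM DTT, 0.02% Tween-20, 0.1% BSA. CFP/YFP ratio read after 45 min at room temperature; pre-read flags interference.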
Each line names hits and unclear results; the compound was inactive in the other large screens. Unless noted, calls follow the shape of the dose curve; as a rule, active = well fitted curve in the direction sought with a large enough effect; inconclusive = small, poorly fitted or top-dose-only effect, or another doubt; inactive = no such curve, though single readings can be large; an effect the other way counts as inactive or inconclusive.

CC(=O)Nc1ccc(S(=O)(=O)c2ccc(C)cc2)cc1	PKM2 activator 14µM
COc1cc(/C=C2/SC(=S)N(CCC(=O)Nc3ccc(C(=O)O)cc3)C2=O)cc(OC)c1OC	none
Cc1ccc(CNC(=O)C(=O)NCC2OCCN2S(=O)(=O)c2ccc(Cl)cc2)cc1 (stereo not given)	none (no result: Tb PFK block, ELG1 repair inh, PKM2 activator)
CCCOc1ccc(-c2nc3c(c(=O)[nH]c(=O)n3Cc3ccccc3)n2CCO)cc1OCC	none
C[C@@H](C(=O)NCCc1c[nH]c2ccccc12)[C@H]1C[C@]1(C)[C@H](NC(=O)OCc1ccccc1)c1ccccc1	ELG1 repair inh 18µM
COc1cc(C(=O)Nc2cccc(S(=O)(=O)N3CCCC3)c2)cc(OC)c1C	ELG1 repair inh 29µM
Cc1ccc(NC(=O)CCc2c(C)nc3nc(C)nn3c2C)c(Cl)c1	none (no result: Rango dissoc inh, Tb PFK block, ELG1 repair inh, PKM2 activator, Rango complex inh)
COc1ccc(-n2c(-c3ccc(Cl)cc3)c[n+]3c2CCc2ccccc2-3)cc1	ELG1 repair inh 2.3µM
CCCCn1c(=O)[nH]c(=O)c2c1nc(-c1ccc(-c3ccccc3Br)o1)n2CCOC	ELG1 repair inh 2.6µM, PKM2 activator inconclusive
COC(=O)[C@@]1(Cc2ccc(OC)cc2)[C@@H]2C(=CC(=O)[C@H]2CC(=O)C(=O)N2CCCC2)CN1C(=O)c1ccccc1	ELG1 repair inh 14.6µM
Cc1cc(C)c2c(N)c(C(=O)c3ccc(Cl)cc3Cl)sc2n1	Rango dissoc inh inconclusive, ELG1 repair inh 10.3µM, Rango complex inh inconclusive
COc1cccc(/C=N/n2c(N)c(S(=O)(=O)c3cccs3)c3nc4ccccc4nc32)c1	ELG1 repair inh inconclusive
COc1ccccc1C(CNC(=O)C1CC(=O)N(Cc2ccc(C)cc2)C1)N1CCCC1 (stereo not given)	none (no result: PKM2 activator)
Cc1cccc(C(=O)Nc2ccc(OCc3cc(=O)n4ccsc4n3)cc2)c1	none (no result: Rango dissoc inh, Tb PFK block, ELG1 repair inh, PKM2 activator, Rango complex inh)
O=c1c2ccc([N+](=O)[O-])cc2ncn1CCOc1ccccc1	ELG1 repair inh inconclusive
Cc1cccc(C)c1NC(=O)/C(C#N)=C/c1ccc(-c2ccc(C(=O)O)cc2)o1	Rango dissoc inh inconclusive, ELG1 repair inh inconclusive, Rango complex inh inconclusive
Cc1ccc(-c2csc3nc(C)n(-n4c(C)ccc4C)c(=O)c23)o1	PKM2 activator 14.1µM
CCOc1ccc2[nH]cc(S(=O)(=O)c3ccc(Cl)cc3)c(=O)c2c1	ELG1 repair inh inconclusive
O=C(NC(=S)NNC(=O)c1cnccn1)c1ccc(F)cc1	ELG1 repair inh 5.2µM
CCCCn1c(SCN2C(=O)c3ccccc3C2=O)nc2cc(S(N)(=O)=O)ccc21	PKM2 activator 16µM
CCCCCCCN1CCN=C1Nc1ccccc1	none (no result: PKM2 activator)
CC(=O)Nc1ccc(S(=O)(=O)N2CCC(n3cnc4cc(F)ccc43)CC2)cc1	ELG1 repair inh 10µM
CCc1ccccc1NC(=O)c1ccc(OCc2c(C)noc2C)cc1	ELG1 repair inh inconclusive (no result: PKM2 activator)
Cc1nn(C)cc1CNC(=O)c1cc2n(n1)C(C(F)(F)F)CC(c1cccs1)N2 (stereo not given)	ELG1 repair inh 23.1µM
COc1ccccc1CNC(=O)C1(c2cccs2)CCOCC1	none (no result: Rango dissoc inh, Tb PFK block, ELG1 repair inh, PKM2 activator, Rango complex inh)
COc1ccc2nc(NC(=O)c3cccc(OCc4c(C)noc4C)c3)sc2c1	ELG1 repair inh 26µM
Cc1cc(C)c(S(=O)(=O)N2CCOC2CNC(=O)C(=O)NCc2ccncc2)c(C)c1 (stereo not given)	none
CCC(O)(CC)C(=O)NN(C(=O)CCl)c1ccccc1	ELG1 repair inh inconclusive
COc1ccc(Nc2ncc(C(=O)N3CCN(Cc4ccccc4)CC3)c3ccccc23)cc1	ELG1 repair inh 16µM, Rango complex inh inconclusive
Cc1ccc(/C=C/C(=O)c2ccccc(=O)c2O)c(C)c1	Rango dissoc inh 8.2µM, Rango complex inh inconclusive
COc1ccc(N(CCCN2C(=O)c3cccc4cccc(c34)C2=O)C(=O)c2cccs2)cc1	ELG1 repair inh inconclusive
Cc1ccccc1NC(=O)c1cc(C(=O)c2cc(Cl)ccc2O)cn(-c2ccccc2C)c1=O	ELG1 repair inh 21µM
N#CC(C#N)=C1c2cc(S(=O)(=O)NCCO)ccc2-c2ccc(S(=O)(=O)NCCO)cc21	PKM2 activator 1.3µM

Source: PubChem BioAssay
